Consider ten compounds from PubChem BioAssay.

Assay [1] can be described thus: Her2 expression decrease, cell viability multiplex – SKBR3 breast tumor cells, AlphaScreen, ATP viability, primary screen (AID 461;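 active = Her2 level under about 52% in both replicate screens, with viability over 70% of control, limit read from the data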;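 as to Her2 level: lower value means less Her2 protein in the cells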;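 as to viability: percent of carrier control wells set as 100% viability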). To be noted: SKBR3 Her2 protein level, 18-24 h, measured here: SKBR3 viability, ATP luminescence, at 10 µM.
Assay [2] deals with Receptor tyrosine-protein kinase erbB-2 (Homo sapiens) (UniProt P04626). The description is as above. As to conditions: 18-24 h, at 10 µM, stronger effect = lower value.
Chain of Receptor tyrosine-protein kinase erbB-2 (Homo sapiens) (P04626 whole entry, looked up): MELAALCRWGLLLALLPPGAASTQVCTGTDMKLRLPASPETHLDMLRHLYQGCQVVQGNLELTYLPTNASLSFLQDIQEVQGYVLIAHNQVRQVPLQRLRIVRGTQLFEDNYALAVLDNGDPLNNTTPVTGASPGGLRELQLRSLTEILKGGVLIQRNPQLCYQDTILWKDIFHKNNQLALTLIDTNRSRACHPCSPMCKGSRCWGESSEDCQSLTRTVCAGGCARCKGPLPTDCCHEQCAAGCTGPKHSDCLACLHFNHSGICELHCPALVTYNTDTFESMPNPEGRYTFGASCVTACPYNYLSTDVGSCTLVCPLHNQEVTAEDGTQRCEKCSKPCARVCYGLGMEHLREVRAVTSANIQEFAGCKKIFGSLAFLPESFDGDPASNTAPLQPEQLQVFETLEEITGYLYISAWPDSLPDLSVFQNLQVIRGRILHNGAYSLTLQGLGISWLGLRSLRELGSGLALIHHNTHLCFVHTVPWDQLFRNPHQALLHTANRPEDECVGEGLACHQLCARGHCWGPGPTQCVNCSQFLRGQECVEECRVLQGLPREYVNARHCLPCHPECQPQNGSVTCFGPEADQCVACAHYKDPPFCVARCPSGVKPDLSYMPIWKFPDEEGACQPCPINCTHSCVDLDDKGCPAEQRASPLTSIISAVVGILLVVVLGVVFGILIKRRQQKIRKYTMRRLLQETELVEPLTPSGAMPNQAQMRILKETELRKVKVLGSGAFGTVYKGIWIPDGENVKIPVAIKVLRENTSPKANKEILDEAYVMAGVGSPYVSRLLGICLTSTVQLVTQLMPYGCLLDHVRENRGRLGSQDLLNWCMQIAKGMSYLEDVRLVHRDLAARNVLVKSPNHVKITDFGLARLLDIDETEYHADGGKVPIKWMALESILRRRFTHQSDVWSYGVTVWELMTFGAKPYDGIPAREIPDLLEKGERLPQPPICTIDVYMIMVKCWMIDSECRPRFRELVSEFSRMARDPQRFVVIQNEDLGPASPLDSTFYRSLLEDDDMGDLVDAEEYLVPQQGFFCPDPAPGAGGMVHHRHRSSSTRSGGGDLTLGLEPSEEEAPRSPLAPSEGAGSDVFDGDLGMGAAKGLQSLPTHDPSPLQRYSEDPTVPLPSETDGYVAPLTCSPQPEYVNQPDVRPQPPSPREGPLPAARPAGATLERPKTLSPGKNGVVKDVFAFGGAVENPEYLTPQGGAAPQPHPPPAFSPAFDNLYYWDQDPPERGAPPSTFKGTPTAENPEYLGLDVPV
The nature of assay [3]: reduced viability of SK-BR-3 breast cancer cells – cell-based, 24 h, human, pilot screen (AID 572;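 active = viability at or below 10% of carrier control in both of two separate runs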;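 also: compound exposure lasted between 18 and 24 h rather than exactly 24 h; 100% = carrier-treated control wells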). To be noted: SK-BR-3 viability, CellTiter-Glo luminescence, at 10 µM, stronger effect = lower value.
Assay [4] is described as follows: HUVEC growth inhibition – cell-based, human, primary screen (AID 575;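 active = viability at or below 30% in both replicate assays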;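 also: 100% = median of untreated cell wells with 0.1% DMSO on each plate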). To be noted: HUVEC proliferation, CellTiter-Glo luminescence, 72 h; at 10 µM; stronger effect = lower value. In general terms: ATP-based viability assays read luminescence as a measure of living cells.
Assay [5] in a line: H69AR cell proliferation blockers – human, duplicate replicates, primary screen (AID 580;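 active = viability at or under a set limit in both replicates, limit being median viability minus 3 SD, cut at about 48% in these data, passing the limit was not always enough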;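 also: 100% = mean luminescence of untreated wells and 0% = no signal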). To be noted: H69AR lung tumor cells viability, ATP luminescence, 72 h; at 10 µM; stronger effect = lower value.
A short description of assay [6]: MRP1 drug-resistance reversers in H69AR cells – cell-based, doxorubicin co-treatment, pilot screen (AID 601). To be noted: CellTiter-Glo, 72 h, at 10 µM; for differential viability (reversal): stronger effect = higher value.
Assay [7] can be described thus: yeast transport mutant growth inhibition pilot in 384-well plates, post-Golgi transport modulator project (AID 636; in the data active = inhibition above about 31%). To be noted: absorbance 615 nm, about 18 h, stronger effect = higher value.
Assay [8] is described as follows: growth suppression of yeast trafficking mutant, preliminary HTS, modulators of trafficking downstream of Golgi apparatus project, 1536-format plate, OD 615 nm (AID 637; in the data active = inhibition above about 30%). To be noted: yeast transport mutant growth, absorbance 615 nm, 18 h; stronger effect = higher value.
A short description of assay [9]: S. cerevisiae growth inhibition in permissive medium (OD615), pilot counter-assay for S. cerevisiae lifespan shortening project, permissive growth control (AID 705;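 active = growth inhibition above 25% in both replicates, a cutoff set 3 SD above the mean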). To be noted: OD615, 24 h, at 10 µM, stronger effect = higher value.
Assay [10] is described as follows: S. cerevisiae growth inhibition in restrictive medium, OD615, pilot screen, restrictive growth control, yeast lifespan reduction project (AID 706;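 active = growth inhibition above a set limit, 3 SD over mean compound inhibition, in both replicates, cut at about 43% in these data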;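 also: modified DeaD lifespan yeast strain shifted to restrictive glucose medium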). As to conditions: OD615, 48 h, at 10 µM, stronger effect = higher value.
A short description of assay [11]: doxorubicin toxicity protection in MRP-1 cells – H69AR cells, CellTiter-Glo, duplicate, MRP-1 activator project, pilot screen (AID 807;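 active = viability increase at or above a cutoff of the median across tested compounds plus 3 SD, cut at about 8.5% in these data, passing the limit was not always enough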;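 also: compound pretreatment 18-22 h then 72 h combined with doxorubicin; 0% = doxorubicin alone and 100% = vehicle without doxorubicin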). To be noted: H69AR viability with doxorubicin, CellTiter-Glo luminescence; at 10 µM; stronger effect = higher value.
Assay [12] in a line: viability of HCT116 without oncogenic beta-catenin – human colon tumor cells, pilot screen (AID 823;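 active = cell viability at or below a set limit in both duplicate runs, the limit being the all-compound median minus 4 SD, cut at about 23% in these data, passing the limit was not always enough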;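 also: 0% = wells killed by 20 µM Hyamine and 100% = untreated DMSO cell wells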). As to conditions: HCT116 beta-catenin knockout viability, CellTiter-Glo, 60 h; at 10 µM; stronger effect = lower value.
A short description of assay [13]: viability of PTEN-null HCT116 cells – cell-based, HCT116 clonal line, CellTiter-Glo, pilot screen (AID 824;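 active = viability at or below 27.92% in each of two runs, the all-compound median minus 4 SD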;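 also: 0% = 20 µM Hyamine control and 100% = vehicle cell control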). As to conditions: HCT116 PTEN-deleted viability, 60 h, at 10 µM, stronger effect = lower value.
Assay [14] can be described thus: RAM pathway blockade in budding yeast – dse1pr::URA3 reporter, 5-FOA selection, pilot screen (AID 869;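 active = inhibition over a set limit, the all-compound mean plus 3 SD, in both replicate runs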;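 also: 0% = DMSO wells with no growth and 100% = 10 µM 1-NA-PP1 with full growth; RAM network block rescues cells from 5-FOA so hits raise OD615 growth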). To be noted: S. cerevisiae dse1pr::URA3 5-FOA growth, OD615, 2 d; at 10 µM; stronger effect = higher value; strain carries analog-sensitive mutant Cbk1 kinase.
Assay [15] can be described thus: RAM signaling pathway blockade in yeast – S. cerevisiae, Pdr1DBD-CYC8 efflux-inhibited sensitized strain, primary screen (AID 1298;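 active = RAM network inhibition above 8.4% in each of two replicates, 3 SD over the compound average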;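 also: 0% = DMSO untreated cells without growth and 100% = 10 µM 1-NA-PP1 full growth; higher means more yeast growth rescued from 5-FOA killing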). To be noted: S. cerevisiae cbk1-as DSE1-URA3 strain, 5-FOA growth OD615, 2 d; at 50 µM; stronger effect = higher value.
The mark [16] stands for this setting: H69AR cells + 2 uM doxorubicin, measured here: viability with 2 uM doxorubicin, stronger effect = lower value.
Where [17] appears, read: H69AR cells, compound alone cytotoxicity.

Results filed as inconclusive are left out. The source made the active and inactive calls.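 The calls were made as follows, unless noted: active = viability loss from added drug above about 55%, and viability with drug at most 40%, in both replicates (limit read from the data, passing the limit was not always enough); inconclusive = both conditions met in only one replicate; inactive = neither replicate meets both conditions.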

For `CC(=O)NCCc1nc2ccccc2[nH]1`, the viability (in general, a read-out of living cells in per cent, often relative to untreated cells) in assay [1] is 94%; in assay [3] it was 94% (inactive); in assay [4], 91.9% (inactive); in assay [5], 93.7% (inactive); in assay [6] (setting [16]), 94.7%; in assay [6] (setting [17]), 93.7%. For the same compound, the viability was 107% (inactive) in assay [12] and 97% (inactive) in assay [13]. In assay [2], the Her2 level was 104% (inactive). In addition, the differential viability (reversal) in assay [6] (H69AR cells + 2 uM doxorubicin) was -1% (inactive). For the same compound, the inhibition (in general, the relative decrease from the control value, in per cent) is -5.2% (inactive) in assay [7], -2.33% (inactive) in assay [8] and -0.365% (inactive) in [14]. For the same compound, the growth inhibition in assay [9] is -3.03% (inactive); in [10] it was 6.51% (inactive). The viability increase in assay [11] is -0.62% (inactive). Also, in [15], the RAM network inhibition is 2.3% (inactive).
Turning to `COc1ccc(OCc2nc(C#N)c(N3CCN(c4ccc(OC)cc4)CC3)o2)cc1`, the viability in assay [1] is 94%; in assay [3], 94% (inactive); in [4], 90.6% (inactive); in [5], 94% (inactive); in assay [6] (setting [16]), 79%; in assay [6] (setting [17]) it was 94%. The viability in [12] is 72.5% (inactive); in assay [13], 73.5% (inactive). For the same compound, in [2], the Her2 level is 115% (inactive). The differential viability (reversal) in assay [6] (H69AR cells + 2 uM doxorubicin) is 15% (inactive). Further, the inhibition in assay [7] was -3.07% (inactive); in assay [8], -8.17% (inactive); in assay [14], 1.06% (inactive). Further, the growth inhibition in [9] was -0.985% (inactive); in assay [10], -1.77% (inactive). Further, the viability increase in [11] was 9.38% (active). For the same compound, in assay [15], the RAM network inhibition was 9.16% (inactive).
Consider `COc1cccc2c(=O)c3c(cnn3C)n(C)c12`, for which the viability is 106% in assay [1]; 106% (inactive) in assay [3]; 84.9% (inactive) in [4]; 81.9% (inactive) in [5]; 92.8% in assay [6] (setting [16]); 81.9% in [6] (setting [17]). Also, the viability in assay [12] was 87.1% (inactive). In [2], the Her2 level was 100% (inactive). Moreover, the differential viability (reversal) in [6] (H69AR cells + 2 uM doxorubicin) is -10.9% (inactive). The inhibition is -1.97% (inactive) in assay [7], 1.27% (inactive) in assay [8] and 1.5% (inactive) in assay [14]. For the same compound, the figures for the growth inhibition in [9] and in assay [10] were -1.81% (inactive) and 48.7% (active), respectively. Besides, the viability increase in assay [11] is -5.44% (inactive). For the same compound, the RAM network inhibition in assay [15] was 0.52% (inactive).
For `COC(=O)c1cn(C(=O)c2ccc(Br)o2)c2ccccc12`, the viability is 89% in [1]; 89% (inactive) in assay [3]; 95.9% (inactive) in [4]; 88.3% (inactive) in assay [5]; 89.6% in assay [6] (setting [16]); 88.3% in assay [6] (setting [17]). The viability in assay [12] was 98.2% (inactive); in [13] it was 102% (inactive). In assay [2], the Her2 level is 102% (inactive). In [6] (H69AR cells + 2 uM doxorubicin), the differential viability (reversal) was -1.34% (inactive). The inhibition was 1.03% (inactive) in assay [7], -1.33% (inactive) in [8] and 2.23% (inactive) in assay [14]. Also, the growth inhibition was 4.04% (inactive) in assay [9] and 0.5% (inactive) in assay [10]. Besides, the viability increase in assay [11] was 0.03% (inactive). Also, the RAM network inhibition in [15] is 4.65% (inactive).
Regarding `Cc1[nH]nc2c1C(C1CC=CCC1)C(C#N)=C(N)O2` (stereo unspecified), the viability in assay [1] is 102%; in assay [3], 102% (inactive); in [4] it was 63.5% (inactive); in assay [5] it was 96% (inactive); in assay [6] (setting [16]) it was 95.1%; in assay [6] (setting [17]), 96%. Further, the viability in assay [12] was 17.6% (active). Moreover, the Her2 level in assay [2] was 80% (inactive). The differential viability (reversal) in assay [6] (H69AR cells + 2 uM doxorubicin) is 0.85% (inactive). The values for the inhibition in assay [7], in [8] and in [14] were 0.65% (inactive), -9.17% (inactive) and 3.08% (inactive), respectively. Besides, the growth inhibition in assay [9] is 1.72% (inactive); in [10] it was 1.64% (inactive). Besides, the viability increase in assay [11] was -5.29% (inactive). Further, the RAM network inhibition in [15] is -0.5% (inactive).
Turning to `CC1=C(C(=O)Nc2ccc(F)cc2)C(c2cccc(C)c2)n2nc(CCCO)nc2N1` (stereo unspecified), the viability in [1] is 87.5%; in [3], 87.5% (inactive); in [4], 79% (inactive); in assay [5] it was 94% (inactive); in assay [6] (setting [16]), 92.5%; in [6] (setting [17]), 94%. The figures for the viability in [12] and in assay [13] were 98.2% (inactive) and 100% (inactive), respectively. The Her2 level in assay [2] is 91.5% (inactive). In addition, in assay [6] (H69AR cells + 2 uM doxorubicin), the differential viability (reversal) is 1.5% (inactive). The figures for the inhibition in assay [7], in assay [8] and in [14] were -3.73% (inactive), -2.83% (inactive) and -0.19% (inactive), respectively. The growth inhibition is -1.56% (inactive) in [9] and -3% (inactive) in assay [10]. In assay [11], the viability increase was -0.66% (inactive). The RAM network inhibition in assay [15] was 1.3% (inactive).
For the compound `CCOc1ccc(Cn2nnc(C(=O)Nc3cc(C)cc(C)c3)c2N)cc1`, the viability in assay [1] was 89.5%; in assay [3], 89.5% (inactive); in assay [4] it was 80.4% (inactive); in [5], 86.2% (inactive); in [6] (setting [16]), 78.3%; in assay [6] (setting [17]), 86.2%. Further, the viability is 73% (inactive) in assay [12] and 77.8% (inactive) in assay [13]. Besides, the Her2 level in assay [2] is 90.5% (inactive). Besides, the differential viability (reversal) in [6] (H69AR cells + 2 uM doxorubicin) is 7.9% (inactive). Moreover, the figures for the inhibition in assay [7], in [8] and in assay [14] were 0% (inactive), -3.28% (inactive) and 3.23% (inactive), respectively. Also, the growth inhibition was -7.71% (inactive) in assay [9] and 1.04% (inactive) in assay [10]. Moreover, the viability increase in [11] is -3.02% (inactive). Further, the RAM network inhibition in assay [15] is 8.35% (inactive).
Consider `CC1CCN(Cc2nc3c(c(=O)n(C)c(=O)n3C)n2Cc2cccc3ccccc23)CC1`, for which the viability is 84% in assay [1]; 84% (inactive) in assay [3]; 98% (inactive) in assay [4]; 84.9% (inactive) in assay [5]; 89.2% in assay [6] (setting [16]); 84.9% in assay [6] (setting [17]). For the same compound, the viability is 87% (inactive) in [12] and 88.2% (inactive) in assay [13]. The Her2 level in [2] was 86.5% (inactive). Also, the differential viability (reversal) in [6] (H69AR cells + 2 uM doxorubicin) is -4.26% (inactive). Moreover, the inhibition in assay [7] is -4% (inactive); in assay [8], 3.67% (inactive); in assay [14], 0.115% (inactive). Moreover, the results for the growth inhibition in assay [9] and in assay [10] were -0.525% (inactive) and 0.35% (inactive), respectively. For the same compound, the viability increase in assay [11] is -1.93% (inactive). Further, the RAM network inhibition in assay [15] was 7.49% (inactive).
As to `Cn1ccnc1SCC(=O)Nc1ccc2ccccc2c1`, the viability in assay [1] was 96.5%; in assay [3], 96.5% (inactive); in assay [4], 91.5% (inactive); in [5], 105% (inactive); in assay [6] (setting [16]), 86.9%; in assay [6] (setting [17]), 105%. For the same compound, the viability in assay [12] is 96.8% (inactive). Further, in [2], the Her2 level was 85.5% (inactive). For the same compound, the differential viability (reversal) in assay [6] (H69AR cells + 2 uM doxorubicin) is 17.8% (inactive). For the same compound, the inhibition in [7] is -4.38% (inactive); in [8], -4.92% (inactive); in assay [14], 1.69% (inactive). Moreover, the growth inhibition is 2.36% (inactive) in assay [9] and 3.36% (inactive) in assay [10]. For the same compound, the viability increase in assay [11] is -2.68% (inactive). In assay [15], the RAM network inhibition is 3.49% (inactive).
For the compound `CCOCCCNC(=O)C(c1ccc(C)cc1)N(Cc1ccc2c(c1)OCO2)C(=O)c1cnccn1` (stereo unspecified), the viability in [1] is 98%; in [3], 98% (inactive); in assay [4], 103% (inactive); in assay [5], 98.7% (inactive); in assay [6] (setting [16]) it was 98.9%; in [6] (setting [17]), 98.7%. In assay [12], the viability is 93.8% (inactive). Besides, the Her2 level in assay [2] is 102% (inactive). Also, the differential viability (reversal) in assay [6] (H69AR cells + 2 uM doxorubicin) was -0.27% (inactive). Moreover, the figures for the inhibition in assay [7], in assay [8] and in assay [14] were -5.34% (inactive), 2.38% (inactive) and 1.83% (inactive), respectively. The growth inhibition in assay [9] is -5.46% (inactive); in [10], 3.09% (inactive). In addition, the viability increase in assay [11] is -2.67% (inactive). For the same compound, the RAM network inhibition in [15] was 5.34% (inactive).
